# From PubChem BioAssay
# PABP1 MLLE inh: blocks PAM2 peptide binding to the PABP1 MLLE domain. P11940. GST-MLLE / FITC-PAM2 fluorescence polarization. inhibition, % at 20 µM. hit rate 0.36% among 360,000. AID 588489; in the data active means inhibition above about 35%, passing the limit was not always enough;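 further: plate controls were DMSO wells with GST-MLLE for no effect and wells lacking GST-MLLE protein for full effect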
# Target sequence (P11940 whole entry, looked up, the tested form may be a part): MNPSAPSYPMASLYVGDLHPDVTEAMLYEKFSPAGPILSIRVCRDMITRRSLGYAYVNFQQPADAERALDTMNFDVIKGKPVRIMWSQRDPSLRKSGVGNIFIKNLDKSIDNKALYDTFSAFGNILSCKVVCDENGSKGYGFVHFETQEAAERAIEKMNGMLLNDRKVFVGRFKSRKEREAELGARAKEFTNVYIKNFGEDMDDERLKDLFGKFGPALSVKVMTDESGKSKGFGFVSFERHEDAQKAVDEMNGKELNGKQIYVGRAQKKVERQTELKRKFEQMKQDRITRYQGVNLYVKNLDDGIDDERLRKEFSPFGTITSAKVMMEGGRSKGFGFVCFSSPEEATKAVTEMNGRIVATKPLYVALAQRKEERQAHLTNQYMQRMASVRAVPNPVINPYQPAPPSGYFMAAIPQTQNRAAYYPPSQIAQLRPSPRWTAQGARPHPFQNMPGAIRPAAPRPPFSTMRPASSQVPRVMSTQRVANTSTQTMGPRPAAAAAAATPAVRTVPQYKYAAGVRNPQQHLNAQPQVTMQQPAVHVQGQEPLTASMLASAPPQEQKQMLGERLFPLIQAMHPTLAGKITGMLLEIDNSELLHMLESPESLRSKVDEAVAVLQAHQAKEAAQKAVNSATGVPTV
# ABCB6 inh MLPCN: inhibitors of human ABC transporter ABCB6; Q9NP58; hit rate 0.19% among 360,000; K562-ABCB6 porphyrin accumulation, flow cytometry, 1 h; active compounds read low; AID 602162; fluorescence ratio to DMSO, % at 10 µM;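 active means fluorescence ratio to DMSO below 75%, the collection mean minus 3 SD; inconclusive means too few cells collected in the well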;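 further: signal is porphyrin accumulated inside mitochondria; 100% equals median channel fluorescence of DMSO control wells; lower ratio means ABCB6 inhibition with less porphyrin fluorescence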
# AI-2 QS modul: modulators of Vibrio harveyi AI-2 quorum sensing system | Vibrio harveyi JMH597 AI-2 luminescence/OD600 ratio, 9 h; active compounds read low; strain lacks LuxN and CqsS sensors; 0 = neutral-control median | activity change, % at 7.5 µM | hit rate 0.4% among 300,000 | AID 2094; in the data active means activity change below about -75%, passing the limit was not always enough; inconclusive means no clear call, values can overlap the other calls;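 further: luminescence divided by OD600 gain over 9 h not by final OD600 alone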
# eIF4H inh: inhibitors of RNA binding by human eIF4H | Q15056 | eIF4H fluorescence polarization binding assay | inhibition, % at 35 µM | hit rate 0.94% among 290,000 | AID 2012;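 further: calls also rest on retests at 20 µM and on dose response follow-up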
# PHOSPHO1 inh: PHOSPHO1 (human) inhibition; Q8TCT1; inhibition, % at 13.3 µM; hit rate 1.1% among 290,000; AID 1565; recombinant PHOSPHO1, absorbance phosphatase assay; in the data active means inhibition above about 60%
# PABP FP inh: PABP-poly(A) binding inhibition; PABP-poly(A) RNA binding, fluorescence polarization; calls only at 35 µM; hit rate 1% among 290,000;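 further: calls also rest on retests at 20 µM and on dose response follow-up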
# * hit, by the source's call; i = inactive; ? = inconclusive; · = no result given; + = active, no number. In the library only some 2.6% were active in any assay of this set; here they are far more common. Unless noted, how the calls were made is not given here.
SMILES,PABP1 MLLE inh,ABCB6 inh MLPCN,AI-2 QS modul,eIF4H inh,PHOSPHO1 inh,PABP FP inh
O=C1c2cccc(N3CCNCC3)c2C2CCCCN12 (configuration not stated),-13.1,89.0,·,·,·,·
O=C1c2ccccc2-c2cccc3cccc1c23,55.1*,103.0,·,·,·,·
COc1ccc2[nH]c(C)c(CCNCc3cc(OC)c(OC)c(OC)c3)c2c1,-3.1,99.0,8.1,94.0*,52.6,+
CCS(=O)(=O)N1CCC(C(=O)N2CCC3(CC2)OCCO3)CC1,1.7,101.0,17.2,-5.0,14.3,i
CC1=NN(c2ccccc2)C(=O)/C1=C/c1c(O)[nH]c(=S)[nH]c1=O,-23.7,109.0,22.5,11.6,86.0*,i
CCOC(=O)C1SC2(C(F)(F)F)CC1(O)c1c(C)cc(C)nc1O2 (configuration not stated),59.6*,106.0,2.6,-7.1,18.9,i
Cc1ccc(-n2c(=O)[nH]c3ccccc3c2=O)cc1[N+](=O)[O-],-7.2,98.0,·,·,·,·
COc1ccc(-n2nnnc2C(c2cccc3ccccc23)N2CCC3(CC2)C(=O)NCN3c2ccccc2)cc1 (configuration not stated),3.5,95.0,·,·,·,·
O=C1NC(=O)N(c2ccccc2F)C(=O)/C1=C/c1cn(CC(=O)N2CCOCC2)c2ccccc12,·,·,10.2,?,23.2,?
Fc1cccc(-c2ccc3c(c2)CN(C(=S)NCCc2ccccc2)Cc2cnnn2-3)c1,-100.7,84.0,·,·,·,·
Cc1cc(/C=C2\C(=O)NC(=O)N(c3ccccc3F)C2=O)c(C)n1-c1cc(C(=O)O)cc(C(=O)O)c1,15.5,99.0,16.7,65.0,23.9,+
Clc1cccc(N2Cc3cc(-c4ccccc4)ccc3-n3nncc3C2)c1,-71.4,99.0,·,·,·,·
CCOC(=O)[C@]12Cc3cc(OC)ccc3[C@H]1N(C1CCCCC1)C(=O)c1ccccc12,·,98.0,·,·,·,·
CC1C(=O)CC2(C(C)C)CC12 (configuration not stated),2.0,106.0,·,·,·,·
CCOC(=O)CNC(=O)CSP(=S)(OCC)OCC,28.7,96.0,23.3,1.6,1.7,i
Cc1ccc(S(=O)(=O)N2Cc3cc(N4CCOCC4)ccc3-n3nncc3C2)cc1,3.2,95.0,·,·,·,·
Cc1ccc(/C=C2/C(=O)NC(=O)N(C)C2=O)cc1,15.3,97.0,34.2,?,-0.5,+
Cc1ccc(N=Cc2c(O)n(-c3ccc(C)cc3)c(=O)[nH]c2=O)cc1,2.4,97.0,19.9,·,·,·
O=c1[nH]c(=O)n(-c2ccc(F)cc2)c(O)c1C=Nc1ccccc1N1CCCC1,-57.9,98.0,8.2,63.8*,20.7,+
CCC(C)NC(=O)c1c(N)n(CCCOC)c2nc3ccccc3nc12 (configuration not stated),7.8,90.0,4.5,60.6*,0.6,+
O=C1NCN(c2ccccc2)C12CCN(C(c1ccccc1)c1nnnn1C1CCCC1)CC2 (configuration not stated),1.1,100.0,·,·,·,·
C[n+]1ccc(-c2ccncc2)cc1,-113.1,99.0,17.0,·,91.7*,·
COc1c(O)cc2c(c1OC)-c1ccc(SC)c(=O)cc1C(NC(C)=O)CC2 (configuration not stated),-11.0,109.0,·,·,·,·
CN1C(=O)NC(=O)/C(=C/c2ccc(C(=O)O)cc2)C1=O,23.3,104.0,11.3,7.6,17.7,i
Cc1cc(/C=C2/C(=O)NC(=O)N(C)C2=O)c(C)n1-c1ccccc1,-12.3,107.0,20.1,68.7,26.0,+
SMILES,PABP1 MLLE inh,ABCB6 inh MLPCN,AI-2 QS modul,eIF4H inh,PHOSPHO1 inh,PABP FP inh
CC(=O)OC1C(O)C2=C3C4(C)C1C(C)(C)C(=O)CC4C3(O)C(OC(C)=O)C1(CC1C)C2=O (configuration not stated),·,96.0,·,·,·,·
O=c1[nH]c2ccccc2n1C1CCN(Cc2ccc(-c3[nH]c4cc5ncnc5cc4nc3-c3ccccc3)cc2)CC1,·,122.0,·,·,·,·
c1ccc(-c2ccncc2)cc1,2.4,104.0,·,·,·,·
N#CSCC(=O)N1c2ccccc2CCc2ccccc21,25.3,102.0,-76.3*,-15.1,0.6,i
CCC(C)N=Cc1c(O)n(-c2ccccc2)c(=O)[nH]c1=O (configuration not stated),45.6*,99.0,5.5,-4.8,53.0,i
CCCCn1nnnc1C(CCSC)N1CCC2(CC1)C(=O)NCN2c1ccccc1 (configuration not stated),4.5,94.0,·,·,·,·
O=C(COc1ccc(S(=O)(=O)N2CCOCC2)cc1)N1CCN(Cc2ccc3c(c2)OCO3)CC1,-4.0,95.0,16.2,-2.6,4.6,i
[N-]=[N+]=NC1C[C@H](n2ccc(=O)[nH]c2=O)O[C@@H]1CO (some centres not stated),-6.4,97.0,18.5,-13.3,1.1,i
CC(C)c1ccc(N2C(=O)CC(=O)NC2=O)cc1,-47.3,92.0,17.6,?,37.3,+
COc1ccc(-n2nnnc2C(c2cccs2)N2CCC(n3c(=O)[nH]c4ccccc43)CC2)cc1 (configuration not stated),-5.1,96.0,·,·,·,·
CC12CCC3C(CCC4(O)CC(O)CCC34C=NO)C1(O)CCC2C1=COC(=O)C1 (configuration not stated),-5.4,98.0,·,·,·,·
O=c1[nH]c(O)c(N=Nc2cccc(S(=O)(=O)N3CCOCC3)c2)c(=O)[nH]1,8.2,100.0,19.2,1.0,60.0*,i
Cc1cc(C)cc(N2C(=O)NC(=O)/C(=C\c3cc(C)n(C)c3C)C2=O)c1,8.6,97.0,2.7,?,34.9,?
CC(=O)Nc1ccc(CC(=O)N2CCN(Cc3ccccc3)CC2)cc1,2.3,102.0,7.6,81.7*,20.0,+
Cc1cc(C=C2C(=O)NC(=S)NC2=O)c(C)n1-c1ccc2c(c1)OCO2,-57.0,99.0,14.7,92.0,-2.9,+
O=C(c1ccc2c3c(cccc13)CC2)C1CCCN(CC2CC2)C1 (configuration not stated),-4.6,103.0,15.5,3.6,60.1*,i
CCCNC(=O)N1CCC2(CC1)OCCO2,7.3,94.0,9.8,-12.8,61.5*,i
Cc1cc2c(C(F)(F)F)cc(=O)oc2c2c1NCCC2,40.7,95.0,17.4,?,45.0,?
Cc1cc(/C=C2/C(=O)NC(=O)N(Cc3ccco3)C2=O)c(C)n1-c1ccccc1O,-13.3,92.0,5.2,0.8,19.7,i
O=c1[nH]c(=O)n(-c2cccc(Cl)c2)c(O)c1/C=N/c1ccccn1,-33.3,195.0,24.4,85.3*,19.2,+
CCCCNS(=O)(=O)c1ccc(OCC(=O)N2CCN(Cc3ccc4c(c3)OCO4)CC2)cc1,-3.9,97.0,10.6,-12.2,61.0*,i
O=C(c1ccc2c3c(cccc13)CC2)C1CCCN(Cc2ncc[nH]2)C1 (configuration not stated),-16.7,96.0,9.9,-8.5,44.9,i
N/C(=N\N=C/c1ccc(-c2ccc(O)c(C(=O)O)c2)o1)N[N+](=O)[O-],7.9,101.0,23.2,103.0*,7.8,+
